# PLK1 PBD inh = PLK1 (human) polo-box domain binding inhibition. Plk1 PBD binding of FITC phosphopeptide, fluorescence polarization. Potency, µM, most hits filed as inhibitors. actives 2.8% (n = 360,000). AID 720504; note: series mostly up to about 57 µM; nearly all actives have a fitted effect of over 65% in size
# JMJD2A Tudor = inhibitors of human JMJD2A Tudor domain; O75164; AlphaScreen JMJD2A-Tudor / H3K4me3 peptide binding; Potency, µM (titrated, usually from 114 µM), most hits filed as inhibitors; actives 4.4% (n = 390,000); AID 504339; note: nearly all actives have a fitted effect of over 50% in size
# Target sequence (O75164 whole entry, looked up, the tested form may be a part): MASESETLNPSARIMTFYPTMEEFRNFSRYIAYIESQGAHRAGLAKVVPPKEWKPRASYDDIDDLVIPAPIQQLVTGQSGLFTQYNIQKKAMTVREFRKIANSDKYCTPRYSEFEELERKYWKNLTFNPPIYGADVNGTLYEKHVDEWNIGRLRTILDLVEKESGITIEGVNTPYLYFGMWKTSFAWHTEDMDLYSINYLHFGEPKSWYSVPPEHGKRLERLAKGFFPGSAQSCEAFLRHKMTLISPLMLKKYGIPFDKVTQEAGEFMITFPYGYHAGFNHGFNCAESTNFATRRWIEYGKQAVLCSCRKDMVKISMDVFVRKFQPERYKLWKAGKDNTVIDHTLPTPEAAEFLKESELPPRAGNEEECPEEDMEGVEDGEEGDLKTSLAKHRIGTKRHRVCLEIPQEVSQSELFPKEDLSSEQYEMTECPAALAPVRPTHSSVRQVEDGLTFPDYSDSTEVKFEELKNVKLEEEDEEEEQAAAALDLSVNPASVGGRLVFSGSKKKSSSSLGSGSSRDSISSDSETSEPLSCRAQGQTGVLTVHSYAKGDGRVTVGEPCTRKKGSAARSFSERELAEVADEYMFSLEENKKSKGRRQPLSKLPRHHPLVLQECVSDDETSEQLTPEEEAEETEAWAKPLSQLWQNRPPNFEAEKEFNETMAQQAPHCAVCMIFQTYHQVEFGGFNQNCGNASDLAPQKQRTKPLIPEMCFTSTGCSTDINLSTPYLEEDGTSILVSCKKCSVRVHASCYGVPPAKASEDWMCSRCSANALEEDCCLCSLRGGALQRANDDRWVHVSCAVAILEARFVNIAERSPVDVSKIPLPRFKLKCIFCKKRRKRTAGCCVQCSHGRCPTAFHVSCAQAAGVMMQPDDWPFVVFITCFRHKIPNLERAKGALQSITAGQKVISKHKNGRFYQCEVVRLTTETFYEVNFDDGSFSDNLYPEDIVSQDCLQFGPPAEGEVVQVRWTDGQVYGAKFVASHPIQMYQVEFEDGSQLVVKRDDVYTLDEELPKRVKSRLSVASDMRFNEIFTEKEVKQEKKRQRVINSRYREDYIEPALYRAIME
# G9a block = G9a (human) methyltransferase inhibition; Q96KQ7; G9a H3K9 monomethylation, AlphaScreen, 2 h; Potency, µM (series often up to 102 µM), most hits filed as inhibitors; actives 8.8% (n = 350,000); AID 504332; note: nearly all actives have a fitted effect of over 75% in size
#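 Using a bead-based AlphaScreen, monomethylated H3K9 product from 2 h room-temperature reactions (G9a 20 nM, peptide 500 nM, SAM 20 uM) was detected with 0.5 ug/mL rabbit anti-H3K9me1 antibody.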
# HP1b chromo inh = blocks HP1-beta chromodomain binding to methylated histone tails. P83916. Potency, µM (top dose mostly 114 µM), most hits filed as inhibitors. AlphaScreen HP1-beta / biotin-H3K9me3 peptide binding. actives 0.56% (n = 390,000). AID 540317; note: nearly all actives have a fitted effect of over 70% in size
#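 AlphaScreen: HP1-beta (50 nM) preformed 30 min with biotin-H3(1-18)K9me3 peptide (50 nM) in PBS pH 7.4, 0.01% Tween-20. Compound added for 30 min at RT, then streptavidin donor/nickel chelate acceptor beads (10 ug/mL) for 30 min.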
# BAZ2B block = blocks human BAZ2B; actives 4.4% (n = 360,000); Q9UIF8; Potency, µM (doses to about 114 µM), usual class: inhibitors; AlphaScreen BAZ2B-H3K14Ac peptide displacement; note: nearly all actives have a fitted effect of over 60% in size
#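 Inhibition is scored as reduced AlphaScreen emission. The BAZ2B/b-H3(5-23)K14Ac complex (50 nM each) in PBS pH 7.4, 0.01% Tween-20 meets compound (up to 110 uM) for 30 min at RT before bead addition.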
# VDR inhibitor = vitamin D3 receptor (human) inhibition; P11473; AID 504847; Potency, µM, most hits filed as inhibitors; actives 0.93% (n = 400,000); VDR-SRC2-3 peptide fluorescence polarization, 2 h
#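 Reagent solutions, kept cold and dark, are dispensed first; compounds are then pinned in at 23 nl, plates briefly spun, and incubated 2 h at ambient temperature. Inhibition of VDR–SRC2-3 peptide binding is read by fluorescence polarization.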
# Hits are given with their value; - = inactive; ? = inconclusive; . = no result given; [ ] = remark or other dose. Hits are enriched below; roughly 11% of the tested compounds scored in any of these assays. Calls come from the whole dose curve; as a rule, active = well fitted curve in the direction sought with a large enough effect; inconclusive = small, poorly fitted or top-dose-only effect, or another doubt; inactive = no such curve, though single readings can be large; an effect the other way counts as inactive or inconclusive.
SMILES,PLK1 PBD inh,JMJD2A Tudor,G9a block,HP1b chromo inh,BAZ2B block,VDR inhibitor
O=[N+]([O-])c1cccc(-c2ccc3nnc(SCc4ccccn4)n3n2)c1,23.8µM,-[11.4 µM],-,-,-,?
CN(C)CCSc1nc(N)c2c3c(sc2n1)CN(C)CC3,-,-,44.7µM,-,-,-
CC(C)NCCOc1cccc(Br)c1,-,-,50µM,-,?,-
Cc1csc(=Nc2ccccc2)n1C,-,-,?,-,50µM,-
CCn1c(=S)[nH]c2ccccc21,-,79µM,2.8µM,-,-,-
O=C(C=Cc1ccc2c(c1)OCO2)C=Cc1ccc2c(c1)OCO2,-,.,.,.,.,.
CCN(CCNC(=O)CC1Oc2ccccc2NC1=O)c1ccccc1 (stereo not given),-,-,79.4µM,-,-,-
CC(C)N(Cc1ccccc1)C(=O)/C=C/c1ccccc1[N+](=O)[O-],-,-,-[12.7 µM],-,?,-
COc1ccc(CNC(=S)Nc2cccc(C)c2)cc1,-,-,-,-,-,-
CCC(C)NC(=O)C(NS(=O)(=O)c1ccc2c(c1)c(=O)n(C)c(=O)n2C)c1ccccc1 (stereo not given),-,-,-,-,-,-
O=C(COC(=O)c1c2c(nc3ccccc13)/C(=C\c1ccco1)CC2)NC1CCCC1,9.5µM,?,.,?,.,-
COc1ccccc1-c1nc(C#N)c(N2CCCCCC2)o1,-,?,45µM,-,?,-
Cc1cccc(CNS(=O)(=O)c2ccc(-c3coc(C)n3)cc2)c1,.,-,-,-,-,-
Cc1cccc(CC(=O)Nc2ccc(C(=O)N3CCOCC3)cc2)c1,-,-,-,-,-,-
CC[C@H](C)NC(=O)CCCCCn1c(=S)[nH]c2c([nH]c3ccc(OC)cc32)c1=O,-,-,-,-,-,-
O=C(O)c1ccc(COc2c(F)c(F)cc(F)c2F)cc1,-,-,-[12.7 µM],-,-,-
COc1cc([N+](=O)[O-])ccc1NC(=O)Nn1cnnc1,-,-,-,-,-,-
Cc1csc(NC(=O)C2CCCCC2C(=O)O)n1 (stereo not given),-,-,-,-,-,-
CCN(CC)S(=O)(=O)c1ccc(C)c(NC(=S)N2CCN(Cc3ccc4c(c3)OCO4)CC2)c1,?,?,?,-,?,-
COc1cc(OC)cc(C(=O)NCC(=O)OCC(=O)c2ccc3c(c2)-c2ccccc2C3)c1,-,-,35µM,-,-,-
CN(C)c1ccc(C=c2c3ccccc3n3c2cc(-c2ccccc2)[n+]3C)cc1,-,32µM,.,50µM,.,-
CC(=O)NC1C(Oc2ccccc2C)OC2COC(c3ccco3)OC2C1O (stereo not given),-,-,-,-,-,-
C/C(CC(=O)N1CCN(C=O)CC1)=N\NC(=O)c1cc2ccccc2cc1O,-,-,?,-,-,-
O=C(O)c1ccc(-c2ccc(Cl)cc2Cl)o1,-,-,-,-,-,-
CCOC(=O)c1cccc(NC(=O)CCS(=O)(=O)c2ccc3c(c2)CCN3C(=O)CC)c1,.,25µM,11µM,-,.,-
SMILES,PLK1 PBD inh,JMJD2A Tudor,G9a block,HP1b chromo inh,BAZ2B block,VDR inhibitor
CCOc1ccc(S(=O)(=O)N(C)CC(=O)NC2CC2)cc1,-,-,-,-,-,-
CC1CCN=C(N)S1 (stereo not given),-,-,3.2µM,-,.,-
CCCCn1c(-c2sccc2C)n[nH]c1=S,-,4.47µM,7.94µM,?,-,-
Cc1cc(C)cc(OCC(=O)OCC(=O)N(CC(C)C)c2c(N)n(Cc3ccccc3)c(=O)[nH]c2=O)c1,-,-,50µM,-,-,-
CCOC(=O)c1cc(-c2ccccc2)n(-c2cccc(C(=O)NC(C)CC)c2)c1C (stereo not given),.,-,?,-,-,-
COC(=O)C1CCN(C(c2ccccc2)c2sc3nc(-c4ccco4)nn3c2O)CC1 (stereo not given),.,-,-,-,-,-
CN1CCCC1CCNc1ncnc2ccc(-c3ccc4c(c3)OCO4)cc12 (stereo not given),.,-,.,.,.,.
COc1ccc(OC)c(-n2nnc(-c3nc(-c4ccc5c(c4)OCO5)no3)c2C)c1,.,-,-,-,-,-
CC(=O)N/N=C(\C)CC(=O)Nc1ccc2c(c1)OCCO2,-,-,45µM,-,-,-
O=C(COc1ccccc1)Nc1ccccc1Oc1ccccc1,-,-,-,-,-,-
CCCC(=O)NC(c1ccccc1)c1ccc2cccnc2c1O (stereo not given),-,45µM,-,-,25µM,-
COc1cc(-c2cc(NC(C)=O)c3ncc(-c4ccccc4)n3c2)cc(OC)c1OC,-,.,.,.,.,.
COc1ccc(CCNC(=O)c2cnc3sc(N4CCCC4)nn3c2=O)cc1OC,.,-,-,-,-,-
O=C(NCCN1CCCCC1)Nc1ccc([N+](=O)[O-])cc1,-,-,79µM,-,-,-
Cn1cccc1Cc1nnc(SCC(=O)N2CCOCC2)n1-c1ccc(F)cc1,-,-,?,-,-,-
CC1(C(=O)NCc2ccc(Cl)c(Cl)c2)Oc2ccccc2NC1=O (stereo not given),-,-,-,-,-,-
COc1ccc(-c2[nH]c3ccccc3c2SCCNC(=O)c2cc(OC)c(OC)c(OC)c2)cc1,.,?,?,-,?,-
CC1(C)CC(=O)C(N=Nc2c(Cl)cc(Cl)cc2Cl)=C(O)C1,-,50.1µM,-,-,?,-
NS(=O)(=O)OCC(Cc1ccccc1)N1C(=O)c2ccccc2C1=O (stereo not given),-,-,-,-,-,-
O=C(Nc1ccc(F)cc1F)c1cccnc1,27µM,?,-,-,-,-
COc1cc(C(C)=O)ccc1OCC(O)CNCC(O)c1ccccc1 (stereo not given),-,28.2µM,-,?,56.2µM,-
CCCc1nc(SCC(=O)c2ccc(F)cc2)c2ccccc2n1,?,-,?,-,-,89µM
CC(C)Cn1c(S(=O)(=O)O)nc2ccccc21,-,-,.,-,-,-
O=S(=O)(NC(CO)Cc1ccccc1)c1cc(Cl)ccc1F (stereo not given),-,-,.,-,.,-
Cc1ccc(-c2ccc(=O)n(CC(=O)NCCc3ccc(Cl)cc3)n2)cc1,.,89µM,-,-,-,-
CC1CCN(C(=O)c2ccc3c(c2)N(Cc2ccccc2)C(=O)c2ccccc2S3(=O)=O)CC1,.,-,-,-,-,-
